# Values joined by “and” are separate entries in the source; they are usually repeats but may differ in a detail not shown here. Equal entries are not always repeated. Some compounds were tested as several samples or in several runs, with calls that do not always agree. Active and inactive are the calls of the source.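 The calls were made as follows, unless noted: active = mean z-score across replicates of 1.96 or higher in either the MELAS or the Rieske mutant cell line; inactive = the rest.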
# What was measured:
# [1] = yeast 75Q aggregation reduction – 75Q-TubU reporter (AID 1593); details: Yeast 75Q polyglutamine aggregation reporter
# [2] = blockers of cytochrome c efflux from mitochondria – biochemical, purified mitochondria (AID 1603); details: stronger effect = lower value;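 also: mouse liver mitochondria challenged with calcium chloride; signal normalized to the plate average as 100%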
# [3] = polyglutamine aggregate formation blockers (AID 1604); details: polyglutamine-induced protein aggregation inhibition assay; stronger effect = higher value; tested at 2.5 µM
# [4] = P. berghei load reduction in hepatocytes – cell-based, HepG2, luciferase luminescence, HepG2 viability, primary screen (AID 624349; in the data active = parasite load remaining mostly below about 12%, no sharp cut-off; inactive = mostly above about 10%;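 also: 100% = mean of DMSO negative control wells on the same plate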); details: P. berghei liver stage in HepG2, luciferase luminescence, concentration not given here; parasite load remaining: stronger effect = lower value; viability: measured here: HepG2 viability without parasites
# [5] = Wnt pathway potentiators raising nuclear beta-catenin – imaging, WNT3A-conditioned medium, mouse C2C12, NPC library, primary screen (AID 1117326; in the data active = nuclear beta-catenin stimulation mostly above about 4.2%, no sharp cut-off; inactive = mostly below about 10%); details: stronger effect = higher value
# [6] = stimulators of insulin release from INS-1E, primary screen, cell-based, 5 mM glucose, NPC library (AID 1117329;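 active = compound raises insulin release from rat beta cells at 5 mM glucose, no numeric limit stated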); details: rat INS-1E insulin secretion, at 10 µM, stronger effect = higher value
# [7] = growth inhibition of GSK3B-pretreated HCT116 cells – cell-based, CellTiter-Glo, 0.2 to 20 µM (AID 1117336;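 active = compounds lowering colon cancer cell viability after pretreatment blocking the GSK3B kinase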); details: HCT116 viability after GSK3B inhibitor, at 20 µM, stronger effect = higher value
# [8] = inhibition of endothelial tube formation, primary screen, imaging, VEGF stimulated, CD31 staining, tube area, NPC library (AID 1117340;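 active = compound that reduces growth-factor-driven endothelial tube area in a mixed cell culture, no cutoff stated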); details: VEGF-stimulated ADSC/ECFC co-culture, at 10 µM, stronger effect = higher value
# [9] = GLP1 release stimulators, primary, NCI-H716, NPC library (AID 1117341;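 active = compound raises GLP1 secretion from the human gut endocrine cells, with no numeric limit stated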); details: NCI-H716 cells, at 10 µM, stronger effect = higher value
# [10] = HCT116 colon cancer cell growth inhibition, primary screen, CellTiter-Glo luminescence, NPC library (AID 1117342;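 active = compounds that lower survival of HCT116 colon cancer cells in the luminescence readout, no numeric limit stated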); details: at 20 µM (top of the series)
# [11] = reduced SW480 viability measured with CellTiter-Glo, NPC library, primary (AID 1117343;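 active = compounds that lower viability of the colon cancer cells in the luminescence readout, with no numeric limit stated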); details: CellTiter-Glo luminescence; at 20 µM (top of the series)
# [12] = NPC library primary testing for decreased DLD-1 cell viability via CellTiter-Glo (AID 1117346;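 active = compounds that lower survival of DLD-1 colon cancer cells in the luminescence readout, no cutoff given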); details: DLD-1 viability, CellTiter-Glo luminescence; at 20 µM (top of the series)
# [13] = biological target: 6-phosphogluconate dehydrogenase, decarboxylating (Homo sapiens) (UniProt P52209); assay: inhibition of human phosphogluconate dehydrogenase – biochemical, recombinant enzyme, NADPH absorbance, primary screen (AID 1159550;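 active = at least 20% inhibition of 6-phosphogluconate dehydrogenase activity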); details: recombinant 6PGD, NADPH absorbance 341 nm; at 10 µM; stronger effect = higher value
# [14] = EMT-state selective cytotoxicity in co-culture – imaging, PC-3E GFP, TEM4-18 mCherry, primary screen (AID 1345086;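 active = compounds killing one labelled cell type while sparing the other, by normalised counts and ratio limits, not self-fluorescent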;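 as to all read-outs here: cells exposed to compound for 72 h before imaging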;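 as to red/green cell ratio (normalised): normalised mesenchymal count divided by normalised epithelial count so high means epithelial killing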); details: PC-3E GFP / TEM4-18 mCherry co-culture, imaging cell counts, at 1 µM; for red/green cell ratio (normalised): actives lie on both sides
# [15] = system: Aerobactin synthetase IucA (Klebsiella pneumoniae hvKP1); assay: IucA enzyme inhibition, primary screen, biochemical, Spectrum library (AID 1346200; call rule not given here;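 also: 100% = wells without compound and 0% = wells lacking enzyme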); details: malachite green pyrophosphate, A620, at 8 µM, stronger effect = lower value
# [16] = viability loss with induced miR-34 in A549 – imaging, A549 dox-inducible miR-34, nuclei and caspase counts, primary screen (AID 1347080;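 active = compounds whose cell count with miR-34 switched on is under 0.7 times the count with it off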); details: A549 miR-34 inducible, Hoechst nuclei count, 48 h
# [17] = MELAS cybrid and Rieske KO viability enhancers – cell-based, MELAS cybrids, Rieske KO mouse fibroblasts, CellTiter-Glo, primary screen (AID 1508586); details: low glucose;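 also: z relative to plate mean and SD of compound and empty wells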
# [18] = biological target: NAD(+) hydrolase SARM1 (Homo sapiens) (UniProt Q6SZW1); assay: blocking NAD cleavage by SARM1 SAM-TIR – cell lysate, NAD-Glo luminescence (AID 1508614;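 active = compound whose remaining NAD level is above about 45 nM, limit read from the data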;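 also: higher remaining NAD means stronger inhibition of SARM1 NADase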); details: SAM-TIR HEK293T lysate NADase, at 1 µM, stronger effect = higher value
# [19] = biological target: Mitogen-activated protein kinase 7 (Homo sapiens) (UniProt Q13164); assay: Gal4-ERK5 driven luciferase induction – cell-based, HTS, primary screen (AID 1508626;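 active = luciferase signal above three times the same-plate solvent-only control wells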;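 also: luciferase driven by Gal4-ERK5 fusion binding five Gal4 sites before minimal TATA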); details: HeLa Gal4-ERK5 transactivation, 18 h, at 5 µM, stronger effect = higher value
# [20] = galactose survival enhancers in mitochondrial complex I cybrids – cell-based, galactose medium, ATP luminescence, primary screen (AID 1645843;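 active = z-score of at least 1.8 in each of two replicates, scored against plate mean and spread of sample wells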;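 also: positive z means more ATP and so rescue of galactose-driven cybrid death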); details: complex I mutant cybrid cells, 72 h, stronger effect = higher value
# [21] = measured here: epithelial PC-3E GFP cell survival
# [22] = measured here: mesenchymal TEM4-18 mCherry cell survival
# [23] = measured here: total cells without miR-34 induction
# [24] = MELAS cybrid survival, CellTiter-Glo 48 h, stronger effect = higher value
# [25] = Rieske KO mouse fibroblast survival, CellTiter-Glo 72 h
# Sequence of 6-phosphogluconate dehydrogenase, decarboxylating (Homo sapiens) (P52209 whole entry, looked up): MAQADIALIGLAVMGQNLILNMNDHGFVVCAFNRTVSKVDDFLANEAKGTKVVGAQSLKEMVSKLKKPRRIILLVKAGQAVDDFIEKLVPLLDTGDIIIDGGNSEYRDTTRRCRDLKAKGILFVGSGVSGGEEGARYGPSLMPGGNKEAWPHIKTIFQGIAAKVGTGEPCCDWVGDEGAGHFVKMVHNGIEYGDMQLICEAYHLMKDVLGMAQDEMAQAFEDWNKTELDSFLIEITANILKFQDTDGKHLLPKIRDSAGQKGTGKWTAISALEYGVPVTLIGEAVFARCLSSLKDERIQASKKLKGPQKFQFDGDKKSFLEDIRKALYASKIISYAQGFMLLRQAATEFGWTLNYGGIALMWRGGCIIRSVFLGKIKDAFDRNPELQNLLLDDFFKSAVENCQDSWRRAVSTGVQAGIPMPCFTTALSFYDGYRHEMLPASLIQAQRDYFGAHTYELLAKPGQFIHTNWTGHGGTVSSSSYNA
# Sequence of NAD(+) hydrolase SARM1 (Homo sapiens) (Q6SZW1 whole entry, looked up, the tested form may be a part): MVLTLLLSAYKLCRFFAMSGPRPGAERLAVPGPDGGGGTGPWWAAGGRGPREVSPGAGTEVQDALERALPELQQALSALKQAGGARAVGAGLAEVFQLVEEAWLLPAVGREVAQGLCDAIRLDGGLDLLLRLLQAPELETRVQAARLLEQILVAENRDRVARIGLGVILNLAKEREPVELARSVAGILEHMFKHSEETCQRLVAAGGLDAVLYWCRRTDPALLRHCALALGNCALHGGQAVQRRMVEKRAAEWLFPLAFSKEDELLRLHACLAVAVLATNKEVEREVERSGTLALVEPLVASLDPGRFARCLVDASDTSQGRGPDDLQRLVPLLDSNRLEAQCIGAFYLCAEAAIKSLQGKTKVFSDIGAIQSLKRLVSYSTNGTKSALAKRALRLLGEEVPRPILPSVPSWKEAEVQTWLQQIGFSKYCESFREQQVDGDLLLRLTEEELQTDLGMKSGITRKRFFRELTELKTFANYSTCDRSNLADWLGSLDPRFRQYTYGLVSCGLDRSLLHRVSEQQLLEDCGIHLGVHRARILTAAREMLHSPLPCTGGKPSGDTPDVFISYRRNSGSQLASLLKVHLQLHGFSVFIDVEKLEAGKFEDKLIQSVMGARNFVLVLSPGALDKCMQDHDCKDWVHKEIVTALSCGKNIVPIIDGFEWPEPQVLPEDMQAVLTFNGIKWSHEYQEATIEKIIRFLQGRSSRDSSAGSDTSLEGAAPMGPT
# Sequence of Mitogen-activated protein kinase 7 (Homo sapiens) (Q13164 whole entry, looked up, the tested form may be a part): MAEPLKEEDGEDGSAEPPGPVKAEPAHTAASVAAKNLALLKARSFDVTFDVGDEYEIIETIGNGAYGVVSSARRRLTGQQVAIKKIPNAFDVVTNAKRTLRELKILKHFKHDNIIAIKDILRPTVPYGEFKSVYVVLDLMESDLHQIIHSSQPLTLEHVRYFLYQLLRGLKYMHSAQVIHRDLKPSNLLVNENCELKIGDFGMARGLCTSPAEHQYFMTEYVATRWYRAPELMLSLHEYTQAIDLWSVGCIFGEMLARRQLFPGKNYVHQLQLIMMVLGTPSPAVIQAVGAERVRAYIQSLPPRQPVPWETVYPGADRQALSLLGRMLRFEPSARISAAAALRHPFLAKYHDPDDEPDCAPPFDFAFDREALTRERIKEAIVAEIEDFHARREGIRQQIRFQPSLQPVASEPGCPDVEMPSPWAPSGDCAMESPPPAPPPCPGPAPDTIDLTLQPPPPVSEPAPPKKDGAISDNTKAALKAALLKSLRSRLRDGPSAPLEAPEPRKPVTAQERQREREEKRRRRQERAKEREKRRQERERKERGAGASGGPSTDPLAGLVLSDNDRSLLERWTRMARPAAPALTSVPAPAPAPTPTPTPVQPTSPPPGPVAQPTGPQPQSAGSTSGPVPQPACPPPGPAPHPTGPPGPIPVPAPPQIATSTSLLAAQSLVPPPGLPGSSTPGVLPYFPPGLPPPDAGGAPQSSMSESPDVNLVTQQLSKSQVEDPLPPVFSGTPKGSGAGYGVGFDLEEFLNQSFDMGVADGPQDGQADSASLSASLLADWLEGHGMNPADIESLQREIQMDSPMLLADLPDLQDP
smiles,measurement,setting,value
O=c1[nH]oc2c1CCNC2,score,[1],1.55
same,cytochrome c release ratio,[2],0.75
same,inhibition of aggregation,[3],73%
same,parasite load remaining,[4],119% (inactive)
same,viability,[4],90%
same,nuclear beta-catenin stimulation,[5]; at 10 µM,0.9% (inactive)
same,nuclear beta-catenin stimulation,"[5]; stimulation, at 2 µM",-0.2%
same,insulin secretion stimulation,[6],1.95% (inactive)
same,viability decrease,[7],23.2% (inactive)
same,tube area decrease,[8],2% (inactive)
same,GLP1 secretion stimulation,[9],0.6% (inactive)
same,inhibition of viability,[10],7% (inactive)
same,viability decrease (inhibition),[11],-16.8% (inactive)
same,viability decrease (inhibition),[12],2.4% (inactive)
same,inhibition,[13],-2.26% (inactive)
same,red/green cell ratio (normalised),[14],1.27 (inactive)
same,normalised cell number,[14]; [21],0.86
same,normalised cell number,[14]; [22],1.1
same,activity remaining,[15],105% (inactive)
same,fold change,[16]; stronger effect = lower value,0.986 (inactive) and 0.895 (inactive) and 0.961 (inactive)
same,fold change,[16]; measured here: relative caspase fold change +Dox/-Dox,0.885 and 0.751 and 0.995
same,cell count,"[16]; measured here: total cells with miR-34 induction, stronger effect = lower value",10200 and 8820 and 8460
same,cell count,[16]; [23],10400 and 9850 and 8810
same,z-score,[17]; [24],0.562 (inactive)
same,z-score,[17]; [25],-0.393
same,remaining NAD,[18],10 nM (inactive)
same,luciferase signal,[19],104 AU (inactive)
same,z-score,[20],0.375 (inactive) and 2.83 (active)
CN(C)[C@@H]1C(=O)C(C(N)=O)=C(O)[C@@]2(O)C(=O)C3=C(O)c4c(O)cccc4[C@@](C)(O)[C@H]3C[C@@H]12,score,[1],0.85
same,cytochrome c release ratio,[2],2.45
same,inhibition of aggregation,[3],47.2%
same,nuclear beta-catenin stimulation,[5]; at 10 µM,1% (inactive)
same,nuclear beta-catenin stimulation,"[5]; stimulation, at 2 µM",1.9%
same,insulin secretion stimulation,[6],2.5% (inactive)
same,viability decrease,[7],-202% (inactive)
same,tube area decrease,[8],9.8% (inactive)
same,GLP1 secretion stimulation,[9],-2.8% (inactive)
same,inhibition of viability,[10],12.1% (inactive)
same,viability decrease (inhibition),[11],43.4% (inactive)
same,viability decrease (inhibition),[12],73.3% (active)
same,inhibition,[13],-5.09% (inactive)
same,red/green cell ratio (normalised),[14],0.98 (inactive) and 1.18 (inactive)
same,normalised cell number,[14]; [21],0.93 and 1.05
same,normalised cell number,[14]; [22],0.91 and 1.24
same,activity remaining,[15],92.7% (inactive)
same,cell count,[16]; [23],7550 and 8910 and 10100
same,z-score,[17]; [24],4.37 (active) and -3.68 (inactive) and 0.0486
same,z-score,[17]; [25],0.792 and -3.53 and 2.26
same,remaining NAD,[18],10 nM (inactive)
same,luciferase signal,[19],324 AU (active)
same,z-score,[20],2.65 (active)
COc1ccc(C(CN(C)C)C2(O)CCCCC2)cc1 (centres undefined),nuclear beta-catenin stimulation,[5]; at 10 µM,3.1% (inactive)
same,nuclear beta-catenin stimulation,"[5]; stimulation, at 2 µM",1.4%
same,insulin secretion stimulation,[6],2.1% (inactive)
same,viability decrease,[7],-40% (inactive)
same,tube area decrease,[8],1.5% (inactive)
same,GLP1 secretion stimulation,[9],4.1% (inactive)
same,inhibition of viability,[10],-3.77% (inactive)
same,viability decrease (inhibition),[11],-4% (inactive)
same,viability decrease (inhibition),[12],-3.8% (inactive)
same,inhibition,[13],-0.228% (inactive)
same,red/green cell ratio (normalised),"[14]; counts scaled to control wells, 1 = unselective",1.25 (inactive)
same,normalised cell number,[14]; [21],1.01
same,normalised cell number,[14]; [22],1.26
same,activity remaining,[15],123% (inactive)
same,z-score,[17]; [24],2.81 (active) and 0.624 (inactive) and -0.216 (inactive)
same,z-score,[17]; [25],-2.19 and 0.0731 and -0.394
same,remaining NAD,[18],10 nM (inactive)
same,luciferase signal,[19],48 AU (inactive)
same,z-score,[20],-0.07 (inactive) and 0.705 (inactive) and 0.625 (inactive)
O=C(O)c1ccc(=O)[nH]c1,nuclear beta-catenin stimulation,[5]; at 10 µM,0.4% (inactive)
same,nuclear beta-catenin stimulation,"[5]; stimulation, at 2 µM",0.8%
same,insulin secretion stimulation,[6],2.6% (inactive)
same,viability decrease,[7],3.2% (inactive)
same,tube area decrease,[8],-2.4% (inactive)
same,GLP1 secretion stimulation,[9],-0.3% (inactive)
same,inhibition of viability,[10],7.7% (inactive)
same,viability decrease (inhibition),[11],-13.1% (inactive)
same,viability decrease (inhibition),[12],-3.9% (inactive)

# Source: PubChem BioAssay
